# From the supplement of paper PMC6555819
# What was measured:
# Assay in all cases: PBM binding z-score (relative to random genomic background probes); higher = stronger binding; sequences stand for … in GC…GCGATTGACAGCGTAGAATGAAGG
# [1] = tested on: FXR:RXRa (NR concentration 270 nM, RXRa partner concentration 90 nM)
# Method in brief: (§1)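 Each nuclear receptor dimer, without ligand, was incubated for 1 h on custom Agilent 4×180K protein-binding microarrays. Binding was detected with antibodies against each partner (one per run), and scanned fluorescence was regression-normalized. The binding z-scores are referenced to random human genomic background probes.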
# [2] = tested on: LXRa:RXRa (NR concentration 270 nM, RXRa partner concentration 90 nM)
# Method in brief: as §1
# [3] = tested on: LXRa homodimer (NR concentration 270 nM)
# Method in brief: as §1
# [4] = tested on: LXRb:RXRa (NR concentration 270 nM, RXRa partner concentration 90 nM)
# Method in brief: as §1
# [5] = tested on: LXRb homodimer (NR concentration 270 nM)
# Method in brief: as §1
# [6] = tested on: PPARa:RXRa (NR concentration 270 nM, RXRa partner concentration 90 nM)
# Method in brief: as §1
# [7] = tested on: PPARg:RXRa (NR concentration 180 nM, RXRa partner concentration 90 nM)
# Method in brief: as §1
# [8] = tested on: PPARg:RXRa 270nM:90nM, anti-RXR (NR concentration 270 nM, RXRa partner concentration 90 nM)
# Method in brief: as §1
# [9] = tested on: PPARg:RXRa 30nM:10nM, anti-RXR (NR concentration 30 nM, RXRa partner concentration 10 nM)
# Method in brief: as §1
# [10] = tested on: PPARg:RXRa 90nM:30nM, anti-RXR (NR concentration 90 nM, RXRa partner concentration 30 nM)
# Method in brief: as §1
# [11] = tested on: PPARg:RXRa DBDmut IVT, anti-RXR (DBD mutation: RXRa K156A/R161A, NR concentration 270 nM, RXRa partner concentration 90 nM)
# Method in brief: as §1
# [12] = tested on: PPARg:RXRa IVT, anti-PPARg (NR concentration 270 nM, RXRa partner concentration 90 nM)
# Method in brief: as §1
# [13] = tested on: PPARg DBDmut:RXRa IVT, anti-PPARg (DBD mutation: PPARg1 K132A/R137A, NR concentration 270 nM, RXRa partner concentration 90 nM)
# Method in brief: as §1
# [14] = tested on: PPARg DBDmut IVT, anti-PPARg (DBD mutation: PPARg1 K132A/R137A, NR concentration 270 nM)
# Method in brief: as §1
# [15] = tested on: PPARg homodimer (NR concentration 180 nM)
# Method in brief: as §1
# [16] = tested on: PXR:RXRa (NR concentration 270 nM, RXRa partner concentration 90 nM)
# Method in brief: as §1
# [17] = tested on: PXR homodimer (NR concentration 270 nM)
# Method in brief: as §1
# [18] = tested on: RARa:RXR (NR concentration 270 nM, RXRa partner concentration 90 nM)
# Method in brief: as §1
# [19] = tested on: RARa homodimer (NR concentration 270 nM)
# Method in brief: as §1
# [20] = tested on: RARb:RXRa (NR concentration 270 nM, RXRa partner concentration 90 nM)
# Method in brief: as §1
Sequence,PBM binding z-score [1],PBM binding z-score [2],PBM binding z-score [3],PBM binding z-score [4],PBM binding z-score [5],PBM binding z-score [6],PBM binding z-score [7],PBM binding z-score [8],PBM binding z-score [9],PBM binding z-score [10],PBM binding z-score [11],PBM binding z-score [12],PBM binding z-score [13],PBM binding z-score [14],PBM binding z-score [15],PBM binding z-score [16],PBM binding z-score [17],PBM binding z-score [18],PBM binding z-score [19],PBM binding z-score [20]
ATCTCTAGGTAACCTAGTTCAGTGAATGCCGAAC,0.745,1.07,0.16,1.26,0.421,2.24,1.69,1.42,0.221,0.568,4.08,4.62,1.92,1.24,1.02,1.02,0.262,0.692,0.202,0.704
CCTATTAGTTGATCATAAGGGCAACCGAAGCTCG,0.383,0.258,0.608,0.291,0.94,0.433,0.394,0.295,0.0236,0.185,0.357,0.623,0.203,0.605,1.64,0.491,0.836,0.442,1.25,1.23
ACTTACGGGTCAACGAGGTTATAGTACGCGTATA,6.84,5.12,1.1,4.53,0.951,5.76,5.66,5.72,2.24,4.29,3.12,4.22,1.99,1.76,2.88,5.39,4.31,5.61,1.04,4.13
